Sampled rows, rich in hits. Any-hit rate of the full collection: about 5.9%.
LANA-H2A inh: blockers of LANA interaction with H2A/H2B – biochemical, FP readout, HTS, primary screen | actives 0.6% (n = 320,000) | Protein LANA1 (Human herpesvirus 8 type P (isolate GK18)), Q9QR71 | cell-free LANA-H2A/H2B peptide, fluorescence polarization | AID 2629, 2010 | inhibition, % (no concentration beside the values); in the data active = inhibition mostly above about 10%, no sharp cut-off; inactive = mostly below about 6.7%
ABHD5 PLIN5 PPI: ABHD5-PLIN5 interaction inhibitors, primary screen, cell lysate, split luciferase complementation, luminescence. inhibition, % at 4 µM. Split G. princeps luciferase complementation, 4 h. actives 0.78% (n = 360,000). AID 602281, 2012;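 active = inhibition above the mean inhibition across every tested compound plus 3 SD, cut at about 22% in these data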;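 note: 0% = DMSO only wells and the 100% control is not disclosed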
PRMT1 inh: PRMT1 methyltransferase inhibitors, primary screen, biochemical, fluorescence polarization; Protein arginine N-methyltransferase 1 (Homo sapiens), Q99873; recombinant PRMT1, activity-based probe fluorescence polarization; inhibition, % at 2.79 µM; actives 1.3% (n = 370,000);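 active = inhibition above about 21% made by adding two undisclosed values, limit read from the data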
Target sequence (Q99873 whole entry, looked up): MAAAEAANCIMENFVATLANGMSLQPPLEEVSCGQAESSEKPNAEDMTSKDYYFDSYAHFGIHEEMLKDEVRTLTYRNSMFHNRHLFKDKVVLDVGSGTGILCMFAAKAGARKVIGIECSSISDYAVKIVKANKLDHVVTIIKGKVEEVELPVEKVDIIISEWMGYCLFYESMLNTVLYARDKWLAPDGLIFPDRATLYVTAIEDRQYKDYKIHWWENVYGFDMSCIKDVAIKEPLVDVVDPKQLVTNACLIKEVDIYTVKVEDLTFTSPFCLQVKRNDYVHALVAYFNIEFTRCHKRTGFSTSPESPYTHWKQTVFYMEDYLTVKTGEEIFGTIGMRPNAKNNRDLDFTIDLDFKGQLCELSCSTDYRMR
ALR inh: inhibitors of human ALR sulfhydryl oxidase, primary screen, biochemical, H2O2 detection, HRP-luminol luminescence, single point; FAD-linked sulfhydryl oxidase ALR (Homo sapiens), P55789; purified ALR, DTT oxidation; inhibition, % (concentration not given with the values); actives 3.8% (n = 290,000); AID 485317, 2010;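 active = mean replicate inhibition above about 79%, with every replicate also reaching it, limit read from the data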
Target sequence (P55789 whole entry, looked up): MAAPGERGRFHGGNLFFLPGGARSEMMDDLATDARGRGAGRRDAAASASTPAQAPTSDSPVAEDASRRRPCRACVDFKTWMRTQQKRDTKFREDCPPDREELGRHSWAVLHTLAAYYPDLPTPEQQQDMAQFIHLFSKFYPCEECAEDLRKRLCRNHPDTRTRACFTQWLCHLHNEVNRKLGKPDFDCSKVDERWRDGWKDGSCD
Rtt109 Vps75: inhibitors of C. albicans Rtt109/Vps75 HAT, primary screen, biochemical, ThioGlo CoA-SH fluorescence, plate reader; purified Rtt109/Vps75, 4 h; inhibition, % at 34.9 µM; actives 0.16% (n = 330,000); Histone acetyltransferase RTT109 (Candida albicans (strain SC5314 / ATCC MYA-2876)), …; AID 540336, 2011;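 active = inhibition of at least 50% in every replicate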
rCAG RNA binder: binders of r(CAG) RNA repeats, primary screen, biochemical, fluorescence; actives 1.3% (n = 370,000); inhibition, % at 3 µM; AID 651821, 2012; r(CAG) RNA repeat, TO-PRO-1 dye displacement fluorescence;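 active = inhibition above the plate cutoff, the mean of all test compounds on that plate plus 3 SD, cut at about 35% in these data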;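 note: 0% = DMSO alone and 100% = 100 µM mitoxantrone as full dye displacement; higher means more dye released from RNA so lower well fluorescence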
Active calls of the source: *; . = not tested or not shown; + = active, no number.

SMILES | LANA-H2A inh | ABHD5 PLIN5 PPI | PRMT1 inh | ALR inh | Rtt109 Vps75 | rCAG RNA binder
Cc1nc(SCC(=O)c2ccc(F)cc2)c([N+](=O)[O-])[nH]1 | 3 | 8 | 1 | 93* | 7 | 6
O=C(O)c1ccc(N/N=C/c2c[nH]c3ccccc23)cc1 | -6 | -3 | 5 | 98* | -15 | 5
COc1cccc(/C=N/NC(=O)CNC(=O)c2ccncc2)c1O | 3 | 9 | 2 | 91* | 8 | -2
O=C(NCc1n[nH]c(=S)n1-c1cccc(Cl)c1)c1ccc(S(=O)(=O)N2CCCC2)cc1 | -5 | -5 | 4 | 94* | -10 | 10
CCN(C(=O)COC(=O)c1ccc(Sc2ncn[nH]2)c([N+](=O)[O-])c1)c1ccccc1C | . | . | 3 | . | . | 13
COC(=O)[C@]12C[C@H](CC(=O)NCc3cccc(C(F)(F)F)c3)C(=O)N(Cc3ccccc3)C1=C[C@H](C(C)C)O[C@@H]2C1CC1 | . | . | 1 | . | . | 1
CCN1C[C@@H]2[C@@H]3C(=O)N(C)C(=O)[C@@H]3[C@](CC)(C(=O)OC)N2C1=NCc1ccccc1 | . | 7 | 2 | . | -4 | -1
Cc1ccccc1OCC(=O)OCC(=O)NCc1ccco1 | -3 | 2 | 0 | 1 | 0 | -1
O=C(O)c1cc(N/N=C/C=C/c2ccccc2)ccc1Cl | -3 | 5 | 8 | 99* | 3 | 23
COc1ccc(-c2nc(CS(=O)CC(=O)NCCC3=CCCCC3)c(C)o2)cc1 (stereo not given) | -3 | 5 | 6 | 99* | -8 | 0
COC(=O)C(Cc1ccccc1)NC(=O)c1ccc(NS(=O)(=O)c2ccc3[nH]c(=O)[nH]c3c2)cc1 (stereo not given) | 29* | -3 | 0 | 7 | 3 | 3
O=C(Nc1nnc([C@H]2C[C@H](O)[C@@H](CO)O2)s1)C(c1ccccc1)c1ccccc1 | . | 5 | 0 | . | . | 0
CS(=O)(=O)c1ccc2nc(NC(=O)c3ccccc3)sc2c1 | 3 | -5 | 4 | 10 | 0 | 3
O=C(NC1CCCC1)c1ccc(COCC(F)(F)C(F)F)o1 | 3 | -8 | . | 98* | -5 | .
CC(=O)Nc1ccc(C(O)(C(F)(F)F)C(F)(F)F)cc1 | 6 | 2 | 2 | -4 | 3 | -3
CCCCOc1ccc(C(=O)CCN2CCOCC2)cc1 | 0 | 20 | 12 | 98* | -2 | -7
CCOC(=O)C1CCCN(C(=O)c2ccc(C(F)(F)F)nc2C)CC1 (stereo not given) | . | -2 | -1 | . | . | 1
O=C(CC1SC(=O)N(c2ccccc2)C1=O)Nc1cccc2ccccc12 (stereo not given) | -3 | -8 | 9 | 3 | -1 | 25
Cc1ccc(C)c(NC(=O)[C@@H]2CCCN2S(=O)(=O)c2cccc3cccnc23)c1 | . | . | -1 | . | . | .
COc1ccc(CNC(=O)c2cn(Cc3ccc(S(=O)(=O)N(C)C)cc3)c(=O)s2)cc1 | . | 6 | 9 | . | . | 4
COc1ccccc1NC(=O)CN1CCSc2ccccc21 | 1 | -6 | 2 | 80* | 3 | -6
Cc1ccc(CNC(=O)CCS(=O)(=O)c2cc3c(cc2Br)CCN3C(=O)C2CC2)o1 | . | . | 1 | . | . | 6
Cc1ccccc1C(=O)NNC(=S)NC(=O)c1cccs1 | 0 | 5 | 0 | 8 | 2 | 3
CC(=O)c1ccc(N2CCN(c3ccccc3O)CC2)c([N+](=O)[O-])c1 | 3 | -1 | 8 | 99* | 20 | 3
CC(=O)NC(=S)Nc1ccc(NC(=S)NC(=O)/C=C/c2ccco2)cc1 | -6 | 2 | 9 | . | 2 | 20
SMILES | LANA-H2A inh | ABHD5 PLIN5 PPI | PRMT1 inh | ALR inh | Rtt109 Vps75 | rCAG RNA binder
Cc1ccc(S(=O)(=O)/C(C#N)=C/c2c[nH]c3ccccc23)cc1 | 17* | 2 | 3 | -5 | -5 | 14
Cc1ccccc1CN(c1ccc(C(=O)NCc2cccnc2)cc1)S(C)(=O)=O | -2 | -2 | 0 | 96* | -15 | -4
CCc1nnc2n1N=C(c1ccc([N+](=O)[O-])cc1)CS2 | -3 | -1 | 11 | 97* | 2 | 2
O=C(NNc1ccc([N+](=O)[O-])cc1[N+](=O)[O-])c1ccco1 | 0 | -1 | . | 98* | 7 | .
CCN1CCN(CCCNC(=O)c2ccc3c(c2)N(Cc2ccccc2)CCS3)CC1 | 7 | -2 | -2 | 99* | -63 | -6
O=C(CCCN1C(=O)S/C(=C\C=C\c2ccccc2)C1=O)Nc1ccc(O)cc1 | 2 | 5 | 4 | -92 | 9 | 9
CC1=C(C(=O)N(C)C)CC(CC(=O)NCc2cccs2)C(=O)N1Cc1ccc(C(C)(C)C)cc1 (stereo not given) | . | 6 | -1 | . | . | 0
Cc1ccc(-n2c(C)cc(-c3csc(N)n3)c2C)cc1 | -4 | 1 | 18 | -2 | 9 | 17
CC(=O)O[C@H]1[C@H](OC(C)=O)C[C@]2(OC(C)=O)C[C@H]1OC2=O | . | . | 6 | . | . | .
CCNC(=O)C1(C)CCCN(C(=O)Cc2ccc(OC)c(OC)c2)C1 (stereo not given) | . | 10 | 1 | . | . | 3
O=C(NNc1ccc([N+](=O)[O-])cc1)c1ccco1 | -7 | 0 | 0 | 99* | 8 | 2
N#Cc1ccc(OCC(=O)NC2=NCCS2)cc1 | 0 | 3 | 27* | -2 | . | 1
CC[C@@H](OP(=O)(O)[C@@H](C)N)C(=O)O | . | . | 0 | . | . | 1
Cc1ccc(C(=O)N2CCCCC2)cc1NC1=C(Cl)C(=O)N(Cc2ccccc2)C1=O | . | -4 | 1 | . | 9 | 2
Cc1ccc(CN(C(=O)c2ccco2)C(C(=O)NC2CCCC2)c2cccnc2)cc1 (stereo not given) | + | 2 | -3 | -2 | -2 | -1
CC1=CC(=O)N(c2cccc3c(N4C(=O)C=C(C)C4=O)cccc23)C1=O | . | 18 | 10 | . | -4 | 36*
COC(=O)C[C@H]1C=C[C@H](NS(=O)(=O)c2cn(C)cn2)[C@@H](CO)O1 | . | -12 | -1 | . | . | 4
CCCCCCc1nc2nc(Cl)c(Cl)nc2[nH]1 | . | 0 | -10 | . | . | 0
COC(=O)CCCNC(=O)CC1C(=O)NCCN1Cc1ccoc1 (stereo not given) | -2 | 3 | 3 | -4 | -1 | -3

Bioassay records as filed in PubChem BioAssay.
